Pf growth 96h: P. falciparum growth inhibition at 96 hours; 320,000 compounds, 6.9% hits; Potency, µM (highest dose often 28.7 µM), inactives show at the highest dose activity change, negative = inhibition, most hits filed as inhibitors; P. falciparum luciferase reporter growth, 96 h; note: potency is the fitted concentration of half-maximal effect; % is set by controls: 0 for no effect and ±100 for the full control effect
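P. falciparum expressing integrated firefly luciferase, in erythrocytes at 2% hematocrit, 0.05% parasitemia, incubated with compounds 96 h at 37 C, 5% CO2. Growth inhibition read as loss of luminescence; two-generation exposure targets delayed-death apicoplast inhibitors.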
Shiga toxin inh: inhibitors of Shiga toxin in Vero cells; Vero cells, Shiga toxin protein synthesis inhibition reporter; inhibition, % at 38.7 µM; 290,000 compounds, 9.2% hits; AID 2315; in the data active = inhibition mostly above about 28%, no sharp cut-off; inactive = mostly below about 43%; note: 0% is about no effect
Cycloheximide cs: counter-screen for Shiga toxin inhibitors: cycloheximide protein synthesis inhibition; cell reporter, cycloheximide protein synthesis inhibition counterscreen; max response, %; 300,000 compounds, 12% hits; AID 2314; in the data active = max response mostly above about 13%, no sharp cut-off; inactive = mostly below about 14%; note: read at 38.3 µM for the half of the compounds with a filed dose; 0% is about no effect
Pf growth 48h: inhibits P. falciparum growth in the first generation, 48 h; P. falciparum luciferase growth in erythrocytes, 48 h; Potency, µM (titrated, usually from 28.7 µM), for inactives: top-dose activity change, negative = inhibition, actives largely listed as inhibitors; 310,000 compounds, 5.9% hits; AID 504832; note: potency is the fitted concentration of half-maximal effect; % is set by controls: 0 for no effect and ±100 for the full control effect
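Luciferase-expressing parasites in RBCs, 2% Hct / 0.1% parasitemia final; RPMI 1640 + 0.5% Albumax; 37 C, 5% CO2, one generation; luminescence read-out, lower signal = inhibition.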
* = called active by the depositor; i = inactive; ? = inconclusive; . = no result shown; [ ] = another dose, or the depositor's remark. Hits are enriched below; roughly 21% of the tested compounds scored in any of these assays. Unless noted, calls come from the whole dose curve; as a rule, active = well fitted inhibition curve with a large enough effect; inconclusive = small, poorly fitted or top-dose-only effect, or another doubt; inactive = no such curve, though single readings can be large or run the other way.

SMILES	Pf growth 96h	Shiga toxin inh	Cycloheximide cs	Pf growth 48h
Nn1c(SCc2nc3ccccc3[nH]2)nnc1-c1ccccc1	4.0%	13.9	4.3	42.3%
O=C(Nc1ccc(C(=O)N2CCCCC2)cc1)c1ccc([N+](=O)[O-])cc1	6.2%	-10.5	-2.0	?
CCN(CC)CCN(Cc1cc2cc3c(cc2[nH]c1=O)OCO3)C(=S)NC	-13.2%	.	-3.2	?
Cc1cc(C)nc(SCCN(C)C)n1	52.6%	8.3	0.7	8.6%
CN1CCc2sc(NC(=O)Cc3ccccc3)c(C(=O)Nc3ccc(Cl)cc3)c2C1	.	3.5	-3.1	.
CC(C)(C)C(=O)N1CCN(c2nc3ccc(Cl)cc3s2)CC1	66.5%	80.5*	18.5*	-5.0%[0.00184 µM]
COc1cc(/C=C(/C#N)c2nc3ccccc3[nH]2)ccc1OCc1ccc(C(=O)O)o1	?	49.9	10.4	?
CC(=O)Nc1ccc(N=Cc2c(O)c(C(=O)Nc3ccccc3)cc3ccccc23)cc1	11.5%	104.3*	25.6	?
CC(=O)Nc1ccc(C(=O)OCc2ccc(Cl)cc2)cc1	?	28.0	-2.6	15.3%
CC(=O)Nc1ccc(NC(=O)CCCc2ccccc2)cc1	22.3%	24.3	30.8*	-13.6%
COc1ccc(C2N(c3ccc(Cl)cc3)N=C(C(C)=O)N(C)N2C(C)=O)cc1 (stereo not drawn)	?	6.3	-1.8	?
COc1ccc(-c2cnnc(N/N=C/c3ccc(C)o3)n2)cc1	4.15µM*	-8.4	-2.2	?
O=C(Nc1ccccc1N1CCCCC1)C1CCN(S(=O)(=O)c2cccc(C(F)(F)F)c2)CC1	?	.	.	8.28µM*
CCN(CCNC(=O)C1CCN(Cc2nc(-c3ccc(Cl)cc3)oc2C)CC1)c1ccccc1	46.3%	-4.9	1.5	?
COc1ccc(N2C(=O)CSC2c2cccc(F)c2)cc1 (stereo not drawn)	-0.4%	-6.3	-1.5	1.1%
Cc1cc2nnc(SCC(=O)OC(C)C)n2c2ccccc12	-1.9%	16.4	21.3	?
Cc1ccc(NC(=O)[C@@H](C)NC(=O)[C@@H]2Cc3ccccc3CN2)cc1	14.2%	21.7	24.1*	0.9%
Nc1c(-c2ccccc2)cnn1-c1cccc(C(F)(F)F)c1	233.1%	83.0*	68.3*	122.9%
O=C(O)CCn1cc(/C=N/O)c(-c2cccc([N+](=O)[O-])c2)n1	5.2%	10.4	-1.2	7.0%
CCCCCN(C(=O)CCC(=O)OCC(=O)N(CC)C1CCCCC1)c1c(N)n(CCCC)c(=O)[nH]c1=O	-3.5%	.	.	-5.1%
N#Cc1c(Cl)cccc1Oc1ccc(S(=O)(=O)Nc2ccccc2)cc1	?	18.9	-1.8	8.0%
CN(C)S(=O)(=O)c1cccc(C(=O)NCC(C)(C)CNC(=O)c2cccc(S(=O)(=O)N(C)C)c2)c1	-19.1%	14.2	11.2	?
O=c1c(Cc2c(F)cccc2Cl)c(O)ccn1CCc1c[nH]c2ccccc12	5.22µM*	-11.6	-0.9	?
CC1CCC2C(=O)N(c3ccccc3OC(=O)c3ccccc3F)C(=O)C2C1 (stereo not drawn)	-12.8%	31.6	18.0	25.3%
CCC(C(=O)OCC(=O)Nc1cc(Cl)cc(Cl)c1)c1ccccc1 (stereo not drawn)	51.1%	2.3	-0.2	14.4%
SMILES	Pf growth 96h	Shiga toxin inh	Cycloheximide cs	Pf growth 48h
Cn1c(=NC(=O)COc2ccccc2)sc2ccccc21	203.9%	77.8*	42.4*	i
Cc1ccc2[nH]c(=O)c(CN(Cc3cccnc3)C(=O)c3ccncc3)cc2c1	3.3%[5.75 µM]	11.5	1.0	-11.2%
CCc1cc2c(-c3ccccc3)cc(=O)oc2cc1OC(C)C(=O)NCC1CCC(C(=O)O)CC1 (stereo not drawn)	9.28µM*	16.7	-0.8	?
COc1ccc2c(C(=O)CCl)c[nH]c2c1	?	2.0	-3.4	14.7µM*
Brc1cccc(OCCSc2ncccn2)c1	497.5%	44.0*	33.5*	47.0%
CCc1ccccc1NC(=O)c1cc(-c2ccc(F)cc2)on1	-0.2%	32.8	20.6	21.0%
c1ccc(CNc2ccc3c(c2)ncn3C2CCCCC2)nc1	84.6%	45.9*	21.9*	?
O=C(N=C1SC2CS(=O)(=O)CC2N1c1ccc(Br)cc1)C1CCCO1 (stereo not drawn)	-22.9%	-2.8	1.3	-5.2%
COC(=O)c1ccc(OCC(O)CN2CCN(CC(O)COc3ccc(C(=O)OC)cc3)CC2)cc1 (stereo not drawn)	76.9%	-8.6	-2.2	?
Fc1ccccc1OCCCCCCN1CCCC1	-9.3%	41.6	16.5*	-29.3%
COC(=O)CC1C(=O)NCCN1C(=O)c1ccc(Cl)cc1 (stereo not drawn)	9.8%	-8.1	-3.2	7.0%
O=C(NCc1ccc(F)cc1)C1CCCN(C(=O)Nc2ccc(F)cc2)C1 (stereo not drawn)	25.0%	-0.3	-5.4	-7.4%
O=C(CCC(=O)Nc1ccc(F)cc1)N/N=C/c1ccccc1O	-52.1%	72.8*	24.2*	?
c1csc(-c2nc3c4ccccc4c4ccccc4c3[nH]2)c1	?	-36.9	8.2	?
COc1cc2cc(CN(Cc3cccnc3)C(=O)Nc3ccccc3F)c(=O)[nH]c2cc1OC	22.1%	12.7	-0.7	7.38µM*
COC(=O)c1ccccc1NC(=O)COC(=O)c1ccccc1N=Nc1ccc(N(C)C)cc1	9.28µM*	16.2	17.1	?
CC(C)(C)c1ccc(C(=O)N2CCN(S(=O)(=O)c3ccc(Br)s3)CC2)cc1	10.4µM*	.	.	6.57µM*
N#C/C(=C\c1c(N2CCCCC2)nc2ccccn2c1=O)C(=O)NCc1ccco1	-27.8%	3.6	6.3	3.7%
COc1ccc(/C=C2/C(=O)N(c3ccccc3)N=C2C)cc1OC	99.9%	-8.1	-1.9	1.1%
CCc1sc(C(=O)NC(C)C2CCCO2)cc1Br (stereo not drawn)	?	32.0	2.0	-0.1%
O=C(Cc1n[nH]c(=O)[nH]c1=O)N/N=C/c1ccccc1O	31.9%	11.0	1.3	1.47µM*
O=S(=O)(N/N=C/c1ccc(N2CCOCC2)cc1)c1ccc(Br)cc1	12.1%	47.8	-1.8	2.5%
Cc1ccc(C(=O)N2CCCC(C(=O)Nc3cccc(-c4ccc(F)cc4)c3)C2)cn1 (stereo not drawn)	-3.0%	-0.6	0.4	3.2%
CCOC(=O)c1c(N)sc2c1CCN(CCc1ccccc1)C2	175.4%	.	1.8	0.0%
CNC(=S)N1N=C2c3ccccc3CCC2C1c1ccccc1Cl (stereo not drawn)	?	-0.1	6.0	?
SMILES	Pf growth 96h	Shiga toxin inh	Cycloheximide cs	Pf growth 48h
C/C(=N\NC(=O)CNC(=O)C1COc2ccccc2O1)c1ccco1 (stereo not drawn)	13.2%	-8.4	-2.7	4.3%[0.00184 µM]
CCOc1ccc2nc(N3CCC(C(=O)N4CCN(C5CCCCC5)CC4)CC3)sc2c1	25.1%	63.8*	47.8*	21.8%
COc1ccc2cc(CO)c(Cl)nc2c1	-10.6%	2.5	13.6	1.0%
CC(=O)Nc1ccc(C(=O)NNC(=O)C2C3CCCCC32)cc1 (stereo not drawn)	?	-11.5	-1.5	-12.1%
O=C(N/N=C/c1ccncc1)c1ccccn1	?	72.2*	34.5*	63.7%
Brc1ccc2c(c1)C(c1cccs1)=NNC(c1cccnc1)=N2	-10.2%	-7.3	7.2	1.0%

Assay outcomes deposited in PubChem by National Center for Advancing Translational Sciences (NCATS).
